Drawing on PubChem BioAssay (Tox21), this text covers Potency and outcome for 23 compounds.

A short description of assay [1]: A CellTox Green Cytotoxicity Assay to monitor cytotoxicity in HepG2 cells - 8 hour (AID 1224890). Further: nearly all actives have a fitted effect of over 45% in size. The gist of the method: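 Nonlytic assay: viable cells exclude the dye, so fluorescence scales with cell death. HepG2 at 600 cells/well, compounds added after 5 h, signal read across 40 h.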
Assay [2] can be described thus: qHTS assay to identify small molecule antagonists of the estrogen receptor alpha (ER-alpha) signaling pathway using the BG1 cell line in the presence of 0.1 nM 17-beta-estradiol - cell viability counter screen (AID 1259241). Further: nearly all actives have a fitted effect of over 40% in size. The gist of the method: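 Cells were plated and left 24 hr, compounds in DMSO were pinned in, 17beta-estradiol was added to 0.1 nM final, and after 22 hr CellTiter-Fluor reagent was added for 30 min before fluorescence was read.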

Assay [3] in a line: qHTS assay to identify small molecule antagonists of the androgen receptor (AR) signaling pathway using the MDA cell line in the presence of 0.5 nM R1881 - cell viability counter screen (AID 1259242). Further: nearly all actives have a fitted effect of over 45% in size. The gist of the method: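 R1881 at 0.5 nM final stimulated MDA-kb2 cells during 16 hr compound treatment at 37C. Cytotoxicity read: CellTiter-Fluor fluorescence after 30 min.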

Assay [4] can be described thus: qHTS assay to identify small molecule phospholipidosis (PLD) inducers (AID 1259344; active means well fitted curve in the direction sought with a large enough effect; an effect the other way counts as inactive or inconclusive; further: potency means the concentration at half of the fitted maximal effect). An outline of the steps:
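HepG2 cells grown on collagen I take up LipidTOX Red while exposed to compound for 24 h; after fixation they are imaged at 20x and pit metrics are extracted.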

The nature of assay [5]: qHTS assay to identify small molecule HDAC inhibitors (AID 1259364). Further: potency means the concentration at half of the fitted maximal effect.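 Further: wild-type HCT-116 cells with endogenous class I/II HDAC activity; nearly all actives have a fitted effect of over 45% in size.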 The gist of the method: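 Relative class I and II HDAC activity is taken from the luminogenic signal in HCT-116 cells, with compound exposure 2 hr and reagent development 30 min at room temperature.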
Assay [6] can be described thus: qHTS assay to identify small molecule agonists of the sonic hedgehog signaling (Shh) pathway - cell viability counter screen (AID 1259366). Further: nearly all actives have a fitted effect of over 50% in size. Further: potency means the concentration at half of the fitted maximal effect. The gist of the method:
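Cells are plated at 2,000 per well and left 4hr at 37C, 5% CO2 before compound addition. After 23hr of treatment, CellTiter-Fluor reagent is added for 1hr at 37C and fluorescence is measured.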

Assay [7] in a line: qHTS assay to identify small molecule antagonists of the sonic hedgehog signaling (Shh) pathway - cell viability counter screen (AID 1259367). Further: nearly all actives have a fitted effect of over 55% in size. Further: potency means the concentration at half of the fitted maximal effect. The gist of the method:
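After a 4 hr settling period, 3T3 Gli1-Luc cells were treated with DMSO-dissolved chemicals and conditioned medium, kept 24 hr at 37C in 5% CO2, and assayed for viability by CellTiter-Fluor fluorescence following 1 hr reagent incubation.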

The target in assay [8] is Androgen receptor (Homo sapiens) (UniProt P10275). The assay is described as follows: qHTS assay to identify small molecule antagonists of the androgen receptor (AR) signaling pathway using the MDA cell line in the presence of 0.5 nM R1881 (AID 1259243). Further: nearly all actives have a fitted effect of over 50% in size. Further: potency means the concentration at half of the fitted maximal effect. An outline of the steps:
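We exposed MDA-kb2 cells to compounds under 0.5 nM R1881 stimulation for 16 hr at 37C and quantified MMTV-driven luciferase by luminescence.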

Assay [9] deals with Estrogen receptor (Homo sapiens) (UniProt P03372). As to the kind of experiment: qHTS assay to identify small molecule antagonists of the estrogen receptor alpha (ER-alpha) signaling pathway using the BG1 cell line in the presence of 0.1 nM 17-beta-estradiol (AID 1259244). Further: nearly all actives have a fitted effect of over 50% in size. Further: potency means the concentration at half of the fitted maximal effect. The gist of the method: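 VM7Luc4E2; 4xERE-luciferase; 0.1 nM E2 final; 22 h co-incubation, 37C; ONE-Glo luminescence after 30 min at room temperature.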

Assay [10] in a line: qHTS assay to identify small molecule HDAC inhibitors - cell viability counter screen (AID 1259365). Further: series mostly up to about 92 µM; nearly all actives have a fitted effect of over 50% in size. The gist of the method: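 Counter screen in wild-type HCT-116 cells: compounds dissolved in DMSO are pin-transferred onto overnight-plated cells and left 2hr at 37C. ATP-based CellTiter-Glo luminescence then measures viable cells.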

Structures are written as SMILES. “And” between values parts separate entries of the source, which are not always exact repeats. Identical values can stand only once. Records with an inconclusive call do not appear. The source holds several records for some structures; these can differ, active in one and inactive in another. The source made the active and inactive calls. Unless noted, the call rests on the fitted dose curve; in most records, active means well fitted curve in the direction sought with a large enough effect in the repeat runs; inconclusive means weak or mixed curves; inactive means no such curve, though single readings can be large; an effect the other way counts as inactive or inconclusive.

Sequence of Estrogen receptor (Homo sapiens) (P03372 whole entry, looked up): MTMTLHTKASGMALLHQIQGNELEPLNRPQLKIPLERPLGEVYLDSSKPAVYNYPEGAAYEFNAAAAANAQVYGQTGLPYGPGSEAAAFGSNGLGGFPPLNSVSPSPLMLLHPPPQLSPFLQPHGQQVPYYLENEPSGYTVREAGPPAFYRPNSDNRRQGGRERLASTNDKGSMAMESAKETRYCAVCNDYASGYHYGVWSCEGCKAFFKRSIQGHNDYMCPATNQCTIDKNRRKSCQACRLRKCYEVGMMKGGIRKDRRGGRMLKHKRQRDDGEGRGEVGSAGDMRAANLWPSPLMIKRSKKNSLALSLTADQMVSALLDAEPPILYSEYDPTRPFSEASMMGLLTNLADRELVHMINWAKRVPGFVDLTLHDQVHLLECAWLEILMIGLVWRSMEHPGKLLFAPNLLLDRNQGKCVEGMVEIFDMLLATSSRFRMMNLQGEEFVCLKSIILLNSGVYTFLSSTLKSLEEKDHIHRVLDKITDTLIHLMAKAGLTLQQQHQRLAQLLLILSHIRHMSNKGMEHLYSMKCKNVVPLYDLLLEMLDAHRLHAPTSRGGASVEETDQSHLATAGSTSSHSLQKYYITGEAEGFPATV
Sequence of Androgen receptor (Homo sapiens) (P10275 whole entry, looked up): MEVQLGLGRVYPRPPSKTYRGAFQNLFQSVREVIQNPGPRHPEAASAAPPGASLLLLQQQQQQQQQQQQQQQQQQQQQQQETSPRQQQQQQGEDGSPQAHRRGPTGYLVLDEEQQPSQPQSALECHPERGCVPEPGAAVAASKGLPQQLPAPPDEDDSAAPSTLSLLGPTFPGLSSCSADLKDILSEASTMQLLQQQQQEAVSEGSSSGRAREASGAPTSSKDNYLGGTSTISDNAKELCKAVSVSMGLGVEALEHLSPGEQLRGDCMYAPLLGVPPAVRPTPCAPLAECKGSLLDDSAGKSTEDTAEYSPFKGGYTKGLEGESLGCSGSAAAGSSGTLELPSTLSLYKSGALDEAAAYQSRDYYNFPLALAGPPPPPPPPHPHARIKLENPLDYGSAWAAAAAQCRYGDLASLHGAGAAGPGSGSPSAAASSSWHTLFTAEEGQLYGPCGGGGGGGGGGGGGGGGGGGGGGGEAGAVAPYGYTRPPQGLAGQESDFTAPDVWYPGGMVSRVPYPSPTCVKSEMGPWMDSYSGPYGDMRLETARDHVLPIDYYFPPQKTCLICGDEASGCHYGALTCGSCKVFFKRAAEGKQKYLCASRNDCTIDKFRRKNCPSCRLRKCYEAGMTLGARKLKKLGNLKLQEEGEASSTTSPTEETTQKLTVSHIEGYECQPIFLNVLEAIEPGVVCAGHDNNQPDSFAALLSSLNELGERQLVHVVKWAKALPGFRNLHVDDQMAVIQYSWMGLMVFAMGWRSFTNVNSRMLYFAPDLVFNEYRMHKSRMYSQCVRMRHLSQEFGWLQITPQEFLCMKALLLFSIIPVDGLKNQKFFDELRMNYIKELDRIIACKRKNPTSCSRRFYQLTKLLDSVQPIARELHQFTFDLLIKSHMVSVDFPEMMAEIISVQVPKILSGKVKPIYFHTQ

For `CCN(CC)CCOC(=O)c1ccc(N)cc1`, the Potency entry in [1], in [2], in [3], in [4], in assay [5] and in assay [6] was “inactive” in each case. The Potency entry in [7] is “inactive”.

As to `COc1cc2c(c(OC)c1OC)-c1ccc(OC)c(=O)cc1[C@@H](NC(C)=O)CC2`, the Potency entry in assay [1], in assay [3], in assay [8], in assay [5] and in assay [6] was “inactive” in each case. Further, the Potency in assay [9] is 27 µM (active); in [4], 0.708 µM (active); in assay [7] it was “inactive and 48.6 nM (active) and 376 nM (active)”.

For the compound `CC(=O)/C=C/C1=C(C)CCCC1(C)C`, the Potency entry in assay [1], in assay [2], in assay [3], in assay [9], in assay [5] and in [6] was “inactive” each time. Besides, in assay [7], the Potency entry is “inactive”. In addition, in assay [10], the call was inactive.

As for `CC1=C(/C=C/C(C)=C/C=C/C(C)=C/C(=O)O)C(C)(C)CCC1`, the Potency result in assay [1], in assay [2], in assay [3], in assay [4], in assay [5] and in [6] was “inactive” in each case. For the same compound, in [7], the Potency entry was “inactive”. The result in assay [10] was inactive.

As for `C=C(C)OC(C)=O`, the Potency result in [1], in assay [2], in assay [3], in assay [9], in [5] and in assay [6] was “inactive” each time. Besides, the Potency entry in assay [7] is “inactive”. Also, in [10], the compound was classed as inactive.

As to `Cn1cnc2c1c(=O)[nH]c(=O)n2C`, the Potency result in assay [1], in [2], in [3], in assay [4], in assay [5] and in assay [6] was “inactive” throughout. For the same compound, the Potency entry in [7] is “inactive”. For the same compound, in assay [10], the compound was classed as inactive.

As for `CC(O)COc1ccccc1` (stereo not drawn), the Potency entry in [1], in assay [3], in assay [8], in assay [4], in assay [5] and in assay [6] was “inactive” each time. The Potency result in [7] was “inactive”. For the same compound, the outcome in [10] was inactive.

For `CC(=O)c1ccc(S(=O)(=O)NC(=O)NC2CCCCC2)cc1`, the Potency result in assay [1], in [3], in assay [8], in assay [9], in assay [4] and in [5] was “inactive” each time. Also, the Potency result in assay [6] and in [7] was “inactive” in each case. For the same compound, the result in [10] was inactive.

As for `NC(=O)OCC(COC(N)=O)c1ccccc1`, the Potency result in assay [1], in assay [3], in assay [8], in assay [9], in assay [4] and in assay [5] was “inactive” each time. Moreover, the Potency entry in [6] and in assay [7] was “inactive” each time. Besides, the compound was called inactive in [10].

On to `NC(=O)NO`, for which the Potency entry in assay [1], in assay [2], in assay [3], in assay [4], in assay [5] and in assay [6] was “inactive” each time. For the same compound, the Potency result in assay [7] was “inactive”. The compound was classed as inactive in assay [10].

`CCCCCCCC(=O)OCC(O)CO` (stereo not drawn): the Potency entry in assay [1], in assay [2], in [3], in assay [4], in assay [5] and in assay [6] was “inactive” throughout. In [7], the Potency entry is “inactive”.

In the case of `O=C(OCc1ccccc1)c1ccccc1`, the Potency entry in assay [1], in [2], in [3], in assay [4], in [6] and in [7] was “inactive” in each case. Moreover, the Potency in [5] was 15.4 µM (active) and 13.7 µM (active) and 10.6 µM (active).

Consider `NC(=O)N/N=C/c1ccc([N+](=O)[O-])o1`, for which the Potency result in assay [1], in [3], in assay [4] and in [5] was “inactive” in each case. Besides, the Potency entry in assay [9] is “inactive and 64.8 µM (active)”; in [6], “inactive and 54.5 µM (active)”; in assay [7], “inactive and 30.6 µM (active)”. Besides, in [10], the compound was called inactive.

As to `CCCCOC(=O)CCCCCCCCC(=O)OCCCC`, the Potency entry in assay [1], in assay [2], in assay [3], in assay [9], in assay [5] and in [6] was “inactive” each time. Also, in [7], the Potency entry is “inactive”.

With `CN(C)C=O`, the Potency result in [1], in [2], in [3], in assay [9], in assay [5] and in assay [6] was “inactive” each time. Also, the Potency result in assay [7] is “inactive”. Further, the outcome in assay [10] was inactive.

For the compound `CC(=O)OC/C=C(C)/C=C/C=C(C)/C=C/C1=C(C)CCCC1(C)C`, the Potency result in assay [1], in assay [3], in assay [9], in [4], in assay [5] and in assay [6] was “inactive” each time. For the same compound, the Potency entry in [7] is “inactive”. Also, in [10], the result was inactive.

For the compound `NCCNc1cccc2ccccc12`, the Potency result in [1], in assay [3], in assay [5] and in assay [7] was “inactive” throughout. The Potency in assay [8] is 68.5 µM (active) and inactive; in [6], 61.1 µM (active) and inactive. The outcome in assay [10] was inactive.

`Cc1c(N(C)CS(=O)(=O)O)c(=O)n(-c2ccccc2)n1C`: the Potency entry in [1], in [2], in assay [3], in [4], in [5] and in assay [6] was “inactive” each time. Further, the Potency result in assay [7] was “inactive”.

For `CC(C)(C)CC(C)(C)c1ccc(O)c(-n2nc3ccccc3n2)c1`, the Potency entry in assay [1], in assay [3], in [9], in assay [4], in [5] and in assay [6] was “inactive” each time. For the same compound, in assay [7], the Potency entry is “inactive”. The call in [10] was inactive.

With `O=C1CCCCCN1`, the Potency result in assay [1], in assay [3] and in [5] was “inactive” throughout. Also, the result in assay [10] was inactive. For the same compound, the Potency in [6] is 15.4 µM (active) and inactive; in assay [7] it was 3.86 µM (active) and inactive.

Consider `Nc1cccc(N)c1`, for which the Potency result in assay [1], in assay [3], in assay [5], in assay [6] and in assay [7] was “inactive” each time.

`CCc1cc(C(N)=S)ccn1`: the Potency result in assay [1], in assay [3], in assay [4], in assay [5], in [6] and in [7] was “inactive” in each case.

Regarding `NC(N)=NC(N)=NCCc1ccccc1`, the Potency result in [1], in assay [3], in assay [4], in assay [5], in [6] and in assay [7] was “inactive” each time. Further, in assay [9], the Potency is 7.65 µM (active) and 5.45 µM (active) and 7.5 µM (active). In assay [10], the call was inactive.
